Screening results (PubChem BioAssay)
Most compounds without a hit are left out; they make up all but 2.9% or so of the library.
EPAC2 antag: human EPAC2 antagonism, validation | hit rate 1.7% among 16,000 | AID 1645886 | Potency, µM (series often up to 112 µM), for inactives: at the highest dose activity, negative = inhibition, usual class: inhibitors | Q8WZA2 | EPAC2 Rap1B BODIPY-GDP exchange, fluorescence;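 further: 100% = activation by cAMP agonist control; nearly all actives have a fitted effect of over 40% in size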
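Normalized against a 6.5 mM cAMP agonist control, compounds were tested on 100 nM EPAC2 exchanging Rap1B-bound BODIPY-GDP (250 nM) for 50 uM GDP. Fluorescence drop (ex 480, em 540 nm) was tracked at room temperature over 30 min at 5-min intervals.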
EPAC1 agonist: validation of human EPAC1 agonists; hit rate 1% among 16,000; O95398; Potency, µM, for inactives: max response, positive = active, usual class: activators; AID 1645883; EPAC1 Rap1b BODIPY-GDP exchange, fluorescence; further: nearly all actives have a fitted effect of over 70% in size
An asterisk follows results filed as active; i = inactive; ? = inconclusive; ! = not confirmed by another sample; [ ] = remark or other dose. The call rests on the fitted dose curve; in most records, active means well fitted curve in the direction sought with a large enough effect; inconclusive means small, poorly fitted or top-dose-only effect, or another doubt; inactive means no such curve, though single readings can be large; an effect the other way counts as inactive or inconclusive. Unless noted, on the % scale 0 is the no-effect control and ±100 the full control effect; potency means the concentration at half of the fitted maximal effect.

SMILES | EPAC2 antag | EPAC1 agonist
Cc1ccc(O)c(N=Nc2ccccc2)n1 | 56.2µM*! | -13.7%
COC(=O)c1c(C)c2c(c(C)c1O)OC(=O)c1c(C)c(Cl)c(O)c(Cl)c1O2 | 2.51µM* | -23.2%
C1=Cc2ccccc2/C1=C/c1ccc(/C=C2\C=Cc3ccccc32)cc1 | 17.4% | ?
COc1ccccc1C(=O)N[C@@H]1c2ccccc2C2(CCN(Cc3nccs3)CC2)[C@H]1OC | ? | -4.5%
Cc1ccc2ccccc2n1 | 9.6% | -62.7%
C#C[C@]1(OC(C)=O)CC[C@H]2[C@@H]3CCC4=C[C@@H](OC(C)=O)CC[C@@H]4[C@H]3CC[C@@]21C | ? | 44.7µM*!
O=C(O)CN(CC(=O)O)CC1=CC2C(=CC1=O)Oc1cc(O)c(CN(CC(=O)O)CC(=O)O)cc1C21OC(=O)c2ccccc21 (configuration not stated) | i | ?
C(=C\c1ccnc2ccccc12)/c1ccnc2ccccc12 | -34.3% | -89.6%
Cc1nc2sccn2c1CN1CCOc2ccc(CN3C[C@@H](C)O[C@@H](C)C3)cc2C1 | -2.3% | -12.1%
CCOC(=O)N1CCN(Cc2ccc3c(c2)CN(C(=O)c2ccc4ncccc4c2)CCO3)CC1 | -10.8% | 1.5%
CCOC(=O)C(CCc1ccccc1)NC(C)C(=O)N1C(C(=O)O)CC2CCCC21 (configuration not stated) | -9.6% | 13.0%
COc1cccc(CNC(=O)c2c(OC)cc(=O)n3c2CCN(C(=O)c2ccoc2C)CC3)c1 | -14.0% | -6.6%
COc1ccc(C(C)=O)cc1 | -28.8% | 13.6%
COC(=O)C1=C(C)NC(C)=C(C(=O)O[C@H]2CCN(Cc3ccccc3)C2)[C@H]1c1cccc([N+](=O)[O-])c1 | -10.8% | ?
O=C1NC(=O)C(Cc2ccccc2F)(C2CCN(Cc3cccn3-c3cccnc3)CC2)N1 (configuration not stated) | 10.9% | -3.6%
O=C(NCCc1nnc2n1CCN(Cc1ccc(F)cc1)CC2)c1ccco1 | 12.4% | -10.4%
Oc1ccc(Cl)cc1Cc1cc(Cl)ccc1O | 89.1µM*! | ?
C=CCCCCCCCCCCCC(O)CC(O)COC(C)=O (configuration not stated) | ? | -118.3%
COC(=O)c1c(OC)cc2c(c1C)Oc1c(Cl)c(O)c(Cl)c(C)c1C(=O)O2 | 4.47µM* | -77.9%
O=C(c1ccoc1)N1CCOc2ccc(CN3CCC(Oc4cccnc4)CC3)cc2C1 | ? | 7.4%
COc1ccc(C(=O)c2ccccc2)c(O)c1 | 39.8µM*! | -20.8%
C#C[C@]1(OC(C)=O)CCC2C3CCC4=CC(=O)CCC4C3CC[C@]21C (some centres not stated) | 79.4µM* | 16.1%
O=C(NCc1nnc2n1CCN(Cc1cc(F)cc(F)c1)CC2)c1cccc(F)c1 | -24.7% | 5.2%
O=c1c(O)c(-c2cc(O)c(O)c(O)c2)oc2cc(O)cc(O)c12 | 35.5µM*! | -6.4%
Cc1cccc(-c2cnc(C)nc2C2CCCN(C(=O)c3cccc(Cn4cccn4)c3)C2)c1 (configuration not stated) | -16.2% | 2.7%
SMILES | EPAC2 antag | EPAC1 agonist
O=C(c1ccccc1C(F)(F)F)N1CCOc2c(cc(-c3nc4ccccc4s3)cc2OC2CCOC2)C1 (configuration not stated) | -17.5% | -2.0%
COc1cc2nc(N3CCCC(O)C3)c(CNCc3ccccc3C(F)(F)F)cc2c(OC)c1OC (configuration not stated) | -5.2% | -3.8%
O=C(O)c1ccccc1Nc1ccccc1 | -11.5% | -1.6%
Cc1cccc(CN2Cc3cccc4c3[C@H](C=CC4)CC2=O)c1 | 31.6µM* | 2.7%
C#CCN1C(C)=C(C(=O)OC)C(c2cccc([N+](=O)[O-])c2)C(C(=O)OCC)=C1C (configuration not stated) | 44.7µM* | 10.3%
NCCc1ccc(O)c(O)c1 | -9.8% | ?
COc1cccc(-c2ccnc(-n3ncc(C(=O)NCC4(N5CCCCC5)CCCC4)c3C)n2)c1 | 1.2% | 3.5%
COC(=O)Nc1nc2ccc(C(=O)c3ccccc3)cc2[nH]1 | -11.5%[56.6 µM] | -25.6%
O=C(c1cccc(F)c1)N1CCC2(CCCN(c3cccc(-c4ccccc4)c3)C2)CC1 | -19.4% | 100µM*
CCOC(=O)C1=C(C)NC(=S)NC1c1cccc(O)c1 (configuration not stated) | -42.4% | 7.0%
Cc1oc(-c2ccccc2NC(=O)C2CCC2)nc1CNC(=O)c1ccccn1 | -16.1% | 6.1%
N[C@H](C(=O)O)C(O)C(O)C(O)CO (some centres not stated) | -19.8% | 112µM*
CC(=O)N1CCC[C@H]1C(=O)NCC1Cc2cc(-c3cccc(OC(F)(F)F)c3)ccc2O1 (some centres not stated) | 70.8µM* | 3.7%
O=C(O)c1ccccc1Nc1cccc(C(F)(F)F)c1 | 35.5µM*! | -58.6%
COc1cc(C)c(CN2C[C@H](Sc3ccccn3)C[C@H]2C(=O)N(C)C)cc1C | ? | 2.7%
CCn1c(C)nc2cc(NS(=O)(=O)c3ccccc3)cc(C(=O)N3C[C@@H](C)O[C@@H](C)C3)c21 | 11.7% | -10.0%
CCCCCCCCCCCCCCCCCCN(CCCCCCCCCCCCCCCCCC)c1ccc(/C=C/c2ccnc3ccccc23)cc1 | -27.0% | -16.9%
CN1[C@@H]2CCC[C@@H]1CC(NC(=O)c1nn(C)c3ccccc13)C2 (some centres not stated) | 20.5% | -9.7%
CC(C)=CCC/C(C)=C/CC/C(C)=C/CO | 44.7µM*! | -16.0%
COc1ccccc1C1CN(CCNC(=O)[C@@H]2CSC(=O)N2)Cc2ccccc2O1 (some centres not stated) | -21.3% | 6.1%
Cc1cnc(SCc2ccccn2)nc1C1CCCN(C(=O)c2ccc3c(c2)OCCO3)C1 (configuration not stated) | -0.8% | 6.3%
CC[C@@]1(O)C(=O)OCc2c1cc1n(c2=O)Cc2cc3c(CN(C)C)c(O)ccc3nc2-1 | 86.7% | 112µM*
CCn1nc(C)cc1C(=O)NCC1Cc2cc(C)cc(-c3ccccc3C(=O)OC)c2O1 (configuration not stated) | ? | -2.0%
COC(=O)Nc1nc2ccc(C(=O)c3cccs3)cc2[nH]1 | 79.4µM*! | -2.6%
Cc1nn(-c2ccc(F)cc2)c(C)c1CNC(=O)c1ccc(-n2cc(NC(=O)c3ccoc3)cn2)cc1 | -15.5% | -13.7%
SMILES | EPAC2 antag | EPAC1 agonist
COc1cc(CN2CCOc3ccc(CN4CCC(O)(c5cccnc5)CC4)cc3C2)cc(OC)c1 | -1.3% | 2.3%
O=C(c1cccc(F)c1)N1CCC[C@@]2(CCN(c3cccc(-c4ccccc4)c3)C2)C1 | -27.9% | -39.2%
CC(C)(CO)[C@@H](O)C(=O)NCCCC(=O)O | -17.0% | -0.5%
COc1ccc2[nH]cc(CCNc3ncnc4ccc(-c5cccc(C#N)c5)cc34)c2c1 | -22.5% | 23.6%
COc1ccc(C(=O)c2ccc(C)cc2)c(O)c1 | ? | -7.4%
C=Nc1ccc(/C=C/c2ccnc3ccccc23)cc1 | 28.3% | 100µM*
O=C(c1cccc(F)c1)N1CCC2(CC1)CCN(c1cccc(-c3ccccc3)c1)CC2 | -17.5% | -6.2%
CCCCCCCCCCCCCCCC(=O)O[C@H]1[C@@H](O)[C@@H](O)[C@@H]([C@H](NC(=O)[C@@H]2C[C@@H](CCC)CN2C)[C@H](C)Cl)O[C@@H]1SC | -5.3% | -195.1%
Clc1ccc(C(c2ccccc2Cl)C(Cl)Cl)cc1 (configuration not stated) | 14.1µM*! | ?
CC(C)N1CCN(C(=O)c2cnn(-c3nccc(-c4ccc5c(c4)OCO5)n3)c2-c2ccco2)CC1 | -2.2% | -0.6%
